Among the data in PubChem BioAssay (Tox21) are outcome and Potency values, retold here.

Inconclusive results are not listed. Calls of active or inactive are those of the source. Unless noted, calls follow the shape of the dose curve; as a rule, active = well fitted curve in the direction sought with a large enough effect in the repeat runs; inconclusive = weak or mixed curves; inactive = no such curve, though single readings can be large; an effect the other way counts as inactive or inconclusive.

A short description of assay [1]: qHTS assay to identify small molecule antagonists of the glucocorticoid receptor (GR) signaling pathway - cell viability counter screen (AID 720693). Also: nearly all actives have a fitted effect of over 55% in size. A general note: In qHTS, concentration-response curves come from the screen itself.
Assay [2] is described as follows: qHTS assay for identifying genotoxic compounds that show differential cytotoxicity against isogenic chicken DT40 cell lines with known DNA damage response pathways - wild type cell line (AID 743012). Also: nearly all actives have a fitted effect of over 60% in size. Also: potency is read from the fitted curve at half-maximal effect. The essentials: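 Viability of DNA repair-proficient chicken DT40 cells was assessed by CellTiter-Glo luminescence following 40 h compound exposure at 37 C/5% CO2.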

The nature of assay [3]: qHTS assay to identify small molecule antagonists of the androgen receptor (AR) signaling pathway - cell viability counter screen (AID 743033; also: nearly all actives have a fitted effect of over 45% in size).
Assay [4] can be described thus: qHTS assay to identify small molecule antagonists of the androgen receptor (AR) signaling pathway using the MDA cell line - cell viability counter screen (AID 743041; also: nearly all actives have a fitted effect of over 45% in size). The essentials:
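qHTS viability read-out; MDA-kb2 AR-luc; R1881-stimulated; 16 h exposure at 37C, 0% CO2; CellTiter-Fluor, 30 min; fluorescence intensity.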

The nature of assay [5]: qHTS assay to identify small molecule antagonists of the thyroid receptor (TR) signaling pathway - cell viability counter screen (AID 743064). Also: nearly all actives have a fitted effect of over 50% in size. The procedure, abridged: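 GH3.TRE-Luc cells, 4 h pre-plating; cpd + T3 1 nM final; 37 °C 23.5 h; CellTiter-Fluor 30 min; fluorescence read.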
Assay [6] in a line: qHTS assay to identify small molecule antagonists of the thyroid receptor (TR) signaling pathway (AID 743065). Also: nearly all actives have a fitted effect of over 55% in size. Also: potency is read from the fitted curve at half-maximal effect. The essentials:
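GH3.TRE-Luc rat pituitary cells carrying two TR response elements driving luciferase were plated for 4 h, given compound plus 1 nM T3 (final), and incubated 23.5 h at 37 C. ONE-Glo luminescence measured reporter inhibition; CellTiter-Fluor fluorescence tracked cytotoxicity.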

The test system of assay [7] is thyroid hormone receptor (rat, GH3 cells). In words: qHTS assay to identify small molecule agonists of the thyroid receptor (TR) signaling pathway (AID 743066; calls by dose curve).
The target of assay [8] is Estrogen receptor (Homo sapiens) (UniProt P03372). The assay can be described thus: qHTS assay to identify small molecule antagonists of the estrogen receptor alpha (ER-alpha) signaling pathway (AID 743069; active = well fitted curve in the direction sought with a large enough effect in the signal ratio in the repeat runs, not every such curve was filed as active; the % refers to the signal ratio). The procedure, abridged:
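Screening used a UAS-driven beta-lactamase reporter integrated into HEK293 cells expressing ER-alpha, stimulated with 17beta-estradiol alongside test compounds over 18 hr at 37C; signal came from LiveBLAzer B/G FRET fluorescence.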

Assay [9] can be described thus: qHTS assay to identify small molecule antagonists of the estrogen receptor alpha (ER-alpha) signaling pathway - cell viability counter screen (AID 743074; calls by dose curve; also: nearly all actives have a fitted effect of over 45% in size).
In assay [10] the target is Estrogen receptor (Homo sapiens) (UniProt P03372). The assay can be described thus: qHTS assay to identify small molecule agonists of the estrogen receptor alpha (ER-alpha) signaling pathway (AID 743075; calls by dose curve).
Sequence of Estrogen receptor (Homo sapiens) (P03372 whole entry, looked up): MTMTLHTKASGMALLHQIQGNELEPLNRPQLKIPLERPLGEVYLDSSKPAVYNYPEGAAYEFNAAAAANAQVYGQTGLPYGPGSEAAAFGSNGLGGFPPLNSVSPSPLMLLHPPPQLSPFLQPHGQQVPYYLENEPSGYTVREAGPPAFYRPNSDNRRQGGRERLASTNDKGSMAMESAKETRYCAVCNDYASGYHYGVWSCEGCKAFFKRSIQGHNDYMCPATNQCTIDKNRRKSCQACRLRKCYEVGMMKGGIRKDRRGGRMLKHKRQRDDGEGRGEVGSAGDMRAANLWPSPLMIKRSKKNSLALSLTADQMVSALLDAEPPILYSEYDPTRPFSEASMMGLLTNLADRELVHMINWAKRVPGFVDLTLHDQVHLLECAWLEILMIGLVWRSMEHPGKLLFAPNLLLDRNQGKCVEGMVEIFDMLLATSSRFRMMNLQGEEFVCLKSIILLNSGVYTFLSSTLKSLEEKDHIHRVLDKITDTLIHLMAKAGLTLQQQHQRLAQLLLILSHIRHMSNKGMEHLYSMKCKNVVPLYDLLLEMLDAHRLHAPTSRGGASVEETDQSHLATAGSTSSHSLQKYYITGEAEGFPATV
For assay [11] the target is unchanged. In words: qHTS assay to identify small molecule agonists of the estrogen receptor alpha (ER-alpha) signaling pathway using the BG1 cell line (AID 743079). Also: nearly all actives have a fitted effect of over 20% in size.
Assay [12] in a line: qHTS assay to identify small molecule antagonists of the estrogen receptor alpha (ER-alpha) signaling pathway using the BG1 cell line - cell viability counter screen (AID 743081).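 Also: compound given together with 17beta-estradiol as the ER stimulus; series mostly up to about 70 µM; nearly all actives have a fitted effect of over 45% in size.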
Another assay addresses Aromatase (Homo sapiens) (UniProt P11511). In words: qHTS assay to identify aromatase inhibitors (AID 743083). Also: series mostly up to about 70 µM; nearly all actives have a fitted effect of over 55% in size.
Assay [13] can be described thus: qHTS assay for identifying genotoxic compounds that show differential cytotoxicity against isogenic chicken DT40 cell lines with known DNA damage response pathways - Rev3 mutant cell line (AID 743014). Also: nearly all actives have a fitted effect of over 55% in size. Also: potency is read from the fitted curve at half-maximal effect.
A short description of assay [14]: qHTS assay for identifying genotoxic compounds that show differential cytotoxicity against isogenic chicken DT40 cell lines with known DNA damage response pathways - Rad54/Ku70 mutant cell line (AID 743015). Also: nearly all actives have a fitted effect of over 60% in size. Also: potency is read from the fitted curve at half-maximal effect.
The nature of assay [15]: qHTS assay to identify small molecule antagonists of the estrogen receptor alpha (ER-alpha) signaling pathway using the BG1 cell line (AID 743080; calls by dose curve;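 also: BG1 cells stimulated with 17beta-estradiol alongside compound; series mostly up to about 70 µM; nearly all actives have a fitted effect of over 25% in size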). The essentials:
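Endogenous full-length ER-alpha in BG1-Luc-4E2 cells drives a stably integrated 4×ERE luciferase gene; compounds were tested against 17beta-estradiol over 21.5 h, with luminescence and multiplexed viability fluorescence recorded.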

Assay [16] addresses Androgen receptor (Homo sapiens) (UniProt P10275). In words: qHTS assay to identify small molecule antagonists of the androgen receptor (AR) signaling pathway (AID 743035; active = well fitted inhibition curve with a large enough effect in the signal ratio in the repeat runs, not every such curve was filed as active; the % refers to the signal ratio). The procedure, abridged: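 Reporter HEK293 cells were exposed to compounds and R1881 overnight (16 h, 37C); beta-lactamase activity was then quantified by FRET fluorescence.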
For assay [17] the target is unchanged. In words: qHTS assay to identify small molecule agonists of the androgen receptor (AR) signaling pathway (AID 743036; active = well fitted activation curve with a large enough effect in the signal ratio in the repeat runs, with a control signal flat, not every such curve was filed as active; the % refers to the signal ratio). The essentials:
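AR-bla HEK293 cells, 2,000/well; 4 h preincubation 37C/5% CO2; compound (DMSO) 16 h at 37C; LiveBLAzer B/G FRET substrate 2 h RT; fluorescence intensity read-out.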

For assay [18] the target is unchanged. In words: qHTS assay to identify small molecule agonists of the androgen receptor (AR) signaling pathway using the MDA cell line (AID 743040; also: nearly all actives have a fitted effect of over 20% in size). The essentials: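 Agonist activity is measured as luciferase luminescence in human MDA-kb2 cells whose MMTV reporter responds to both AR and GR. Compounds in DMSO incubate 16 h at 37C, 0% CO2, and ONE-Glo is read after 30 min.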

The target is the same in assay [19]. The assay can be described thus: qHTS assay to identify small molecule antagonists of the androgen receptor (AR) signaling pathway using the MDA cell line (AID 743042; also: nearly all actives have a fitted effect of over 55% in size). The procedure, abridged:
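MDA-kb2 cells (human breast carcinoma, stably carrying an MMTV-luciferase reporter responsive to AR and GR) were plated at 3,000 cells/well and preincubated 5 hr at 37C, then given compound plus R1881 agonist for 16 h. ONE-Glo luminescence was read.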

Sequence of Androgen receptor (Homo sapiens) (P10275 whole entry, looked up): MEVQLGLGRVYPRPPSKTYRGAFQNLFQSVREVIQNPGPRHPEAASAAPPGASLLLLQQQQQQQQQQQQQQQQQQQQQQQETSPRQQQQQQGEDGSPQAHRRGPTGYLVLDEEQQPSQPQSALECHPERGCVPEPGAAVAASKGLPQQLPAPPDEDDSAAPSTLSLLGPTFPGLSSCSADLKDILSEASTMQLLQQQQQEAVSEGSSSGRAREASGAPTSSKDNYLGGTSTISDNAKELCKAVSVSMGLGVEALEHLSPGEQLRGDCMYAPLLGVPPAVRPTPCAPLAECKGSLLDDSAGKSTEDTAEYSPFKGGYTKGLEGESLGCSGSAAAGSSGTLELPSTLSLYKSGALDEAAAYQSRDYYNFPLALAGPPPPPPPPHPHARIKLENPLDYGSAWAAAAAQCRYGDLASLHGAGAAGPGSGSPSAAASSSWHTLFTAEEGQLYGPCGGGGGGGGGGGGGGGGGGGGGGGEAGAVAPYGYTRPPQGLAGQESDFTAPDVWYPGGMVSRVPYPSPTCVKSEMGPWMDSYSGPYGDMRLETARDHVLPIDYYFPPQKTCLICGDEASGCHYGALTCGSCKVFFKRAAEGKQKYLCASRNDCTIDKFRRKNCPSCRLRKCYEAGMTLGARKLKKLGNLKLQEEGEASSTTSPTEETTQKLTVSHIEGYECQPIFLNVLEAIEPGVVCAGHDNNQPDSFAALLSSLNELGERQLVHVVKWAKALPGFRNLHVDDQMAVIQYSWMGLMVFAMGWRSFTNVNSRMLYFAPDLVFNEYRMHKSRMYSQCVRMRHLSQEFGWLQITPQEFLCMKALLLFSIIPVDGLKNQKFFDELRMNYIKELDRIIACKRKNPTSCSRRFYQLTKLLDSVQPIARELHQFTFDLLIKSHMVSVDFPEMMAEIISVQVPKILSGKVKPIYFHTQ
Sequence of Aromatase (Homo sapiens) (P11511 whole entry, looked up): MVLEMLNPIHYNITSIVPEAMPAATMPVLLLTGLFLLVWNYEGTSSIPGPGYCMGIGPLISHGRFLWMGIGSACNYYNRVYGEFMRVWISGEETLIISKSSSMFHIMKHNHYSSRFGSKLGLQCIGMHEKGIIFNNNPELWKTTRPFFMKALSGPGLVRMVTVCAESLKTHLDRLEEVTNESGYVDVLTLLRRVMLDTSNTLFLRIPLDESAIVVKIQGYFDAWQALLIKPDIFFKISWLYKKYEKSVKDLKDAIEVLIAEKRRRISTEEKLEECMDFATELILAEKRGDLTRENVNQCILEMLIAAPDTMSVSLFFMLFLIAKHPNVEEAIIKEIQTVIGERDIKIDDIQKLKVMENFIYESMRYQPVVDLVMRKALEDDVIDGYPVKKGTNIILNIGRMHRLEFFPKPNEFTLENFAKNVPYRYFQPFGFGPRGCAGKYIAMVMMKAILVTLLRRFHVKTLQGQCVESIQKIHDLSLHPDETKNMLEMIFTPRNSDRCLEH

With `CC(C)(C)C(=O)/C=C/c1ccc(Cl)cc1`, the call in assay [1], in assay [3], in [9] and in [12] was inactive. The Potency result in assay [2], in assay [4], in assay [5], in assay [6], in assay [7] and in assay [8] was “inactive” throughout. Besides, the Potency result (in assay [10]; in [11]; with Aromatase (Homo sapiens)) was “inactive” throughout.

As to `CN(C)CCOC(c1ccc(Cl)cc1)c1ccccn1` (stereo unspecified), the compound was classed as inactive in assay [1], in [3], in [9] and in assay [12]. The Potency entry in assay [2], in assay [13], in [14], in [7], in [8] and in [10] was “inactive” throughout. For the same compound, the Potency result in assay [11] and in [15] was “inactive” each time.

Turning to `CCCCCOC(=O)Nc1nc(=O)n([C@@H]2O[C@H](C)[C@@H](O)[C@H]2O)cc1F`, the compound was called inactive in assay [1], in [3], in [9] and in assay [12]. Also, the Potency result in assay [2], in assay [13], in assay [14], in [5], in [6] and in assay [7] was “inactive” in each case. The Potency result (in assay [8]; in assay [10]; in assay [11]; in [15]; with Aromatase (Homo sapiens)) was “inactive” in each case.

Consider `C=C(C)C1CC=C(C)C(O)C1` (stereo unspecified), for which the call in [1], in [3], in [9] and in assay [12] was inactive. The Potency entry in assay [2], in assay [13], in assay [14], in [6], in assay [7] and in [8] was “inactive” each time. Also, the Potency result (in [10]; in assay [11]; in assay [15]; in the assay with Aromatase (Homo sapiens)) was “inactive” throughout.

For the compound `CCCCCC[C@@H](CCC)C(=O)O`, the compound was called inactive in [1], in assay [3] and in assay [9]. Moreover, the Potency result in assay [2], in assay [13], in [14], in [5], in assay [6] and in [7] was “inactive” throughout. The Potency entry (in assay [8]; in assay [10]; in assay [11]; in assay [15]; with Aromatase (Homo sapiens)) was “inactive” in each case.

For `COC(=O)[C@H]1[C@H]2C[C@@H]3c4[nH]c5cc(OC)ccc5c4CCN3C[C@H]2C[C@@H](OC(=O)COc2ccc(OC)cc2)[C@@H]1OC`, the outcome in assay [1], in [9] and in assay [12] was inactive. The Potency in assay [2] is 21.1 µM (active); in [13] it was 33.5 µM (active); in [14] it was 18.8 µM (active); in assay [6], 23.7 µM (active). Further, the Potency result (in assay [4]; in assay [10]; in assay [11]; in assay [15]; with Aromatase (Homo sapiens)) was “inactive” throughout.

Turning to `CCC(C)(C)C1CCC(OC)CC1` (stereo unspecified), the outcome in assay [1], in assay [3], in assay [9] and in assay [12] was inactive. The Potency entry in assay [2], in [14], in assay [5], in assay [6], in assay [7] and in [8] was “inactive” each time. Further, the Potency result (in [10]; in assay [11]; in assay [15]; with Aromatase (Homo sapiens)) was “inactive” in each case.

As for `CCCCc1ccc2cccc(S(=O)(=O)O)c2c1`, the compound was classed as inactive in [1], in assay [3], in assay [17], in [19], in assay [9] and in [12]. Also, the Potency result in [13], in assay [14], in assay [16], in [18], in [4] and in assay [5] was “inactive” in each case. The Potency result in [6], in assay [7], in [8], in assay [10], in [11] and in [15] was “inactive” throughout. Further, the Potency entry with Aromatase (Homo sapiens) is “inactive”.

As to `NCCNC(=O)c1ccc(Cl)cn1`, the compound was called inactive in [1], in [3], in assay [9] and in assay [12]. Besides, the Potency entry in assay [2], in assay [14], in assay [4], in assay [6], in [7] and in [8] was “inactive” throughout. In addition, the Potency result (in assay [10]; in [11]; in assay [15]; with Aromatase (Homo sapiens)) was “inactive” each time.

Regarding `CCCCC1CCCCC(=O)O1` (stereo unspecified), the compound was classed as inactive in assay [1], in [3], in assay [9] and in assay [12]. Also, the Potency entry in [2], in assay [13], in assay [14], in assay [5], in assay [6] and in assay [8] was “inactive” throughout. The Potency result (in assay [10]; in assay [11]; in [15]; in the assay with Aromatase (Homo sapiens)) was “inactive” throughout.
